Screening data (PubChem BioAssay)
HP1b chromo inh: HTS for Inhibitors of HP1-beta Chromodomain Interactions with Methylated Histone Tails. Chromobox protein homolog 1 (Homo sapiens), P83916. actives 0.56% (n = 390,000). AID 540317, 2011. Potency, µM (titrated, usually from 114 µM), hits mostly inhibitors. AlphaScreen HP1-beta / biotin-H3K9me3 peptide binding; note: nearly all actives have a fitted effect of over 70% in size
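Compound inhibition of the preformed complex between 50 nM HP1-beta and 50 nM biotinylated H3K9me3 peptide was read by AlphaScreen. Buffer was PBS pH 7.4 with 0.01% Tween-20. Incubations ran 30 min at room temperature, with 10 ug/mL donor/acceptor beads.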
Sfp PPTase inh: qHTS Assay for Inhibitors of Bacillus subtilis Sfp phosphopantetheinyl transferase (PPTase). Biochemical Sfp PPTase activity, qHTS. Potency, µM, actives largely listed as inhibitors. 4'-phosphopantetheinyl transferase ffp (Bacillus subtilis), Q9F4F7. actives 3.5% (n = 310,000);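 note: the enzyme is Sfp with the accession as filed and its product quenches rhodamine fluorescence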
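Fluorescence-quenching assay: 15 nM Sfp-PPTase preincubated 15 min at room temperature with compound, then 5 uM rhodamine-CoA and 12.5 uM BHQ-2-labelled YbbR peptide added. Fluorescence (ex 525/em 598 nm) read at start and after 30 min; difference gives rate.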
BAZ2B inh: qHTS Assay for Inhibitors of BAZ2B; actives 4.4% (n = 360,000); AlphaScreen BAZ2B-H3K14Ac peptide displacement; Bromodomain adjacent to zinc finger domain protein 2B (Homo sapiens), Q9UIF8; Potency, µM (series often up to 114 µM), hits mostly inhibitors; note: nearly all actives have a fitted effect of over 60% in size
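Multi-concentration screen (max 110 uM) measuring displacement of acetylated histone H3 peptide from BAZ2B by AlphaScreen, using 50 nM protein, 50 nM peptide and 10 ug/mL streptavidin donor plus Ni-chelate acceptor beads.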
G9a inh: qHTS Assay for Inhibitors of Histone Lysine Methyltransferase G9a. Histone-lysine N-methyltransferase EHMT2 (Homo sapiens), Q96KQ7. G9a H3K9 monomethylation, AlphaScreen, 2 h. Potency, µM (titrated, usually from 102 µM), actives largely listed as inhibitors. actives 8.8% (n = 350,000). AID 504332, 2011; note: nearly all actives have a fitted effect of over 75% in size
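AlphaScreen detection with an anti-monomethyl H3K9 antibody quantified product after a 2 h room-temperature reaction containing 500 nM biotinylated H3K9 peptide, 20 µM SAM and 20 nM enzyme, which had been preincubated 15 min with compound.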
JMJD2A Tudor inh: qHTS Assay for Inhibitors of JMJD2A-Tudor Domain | Potency, µM (highest dose often 114 µM), usual class: inhibitors | Lysine-specific demethylase 4A (Homo sapiens), O75164 | actives 4.4% (n = 390,000) | AlphaScreen JMJD2A-Tudor / H3K4me3 peptide binding; note: nearly all actives have a fitted effect of over 50% in size
A number is an active result; ! = a repeat was not active; [ ] = another dose, or the depositor's remark. Only some compounds are listed: those with a hit (about 12% of all), similar ones and a draw of the others. Calls come from the whole dose curve; as a rule, active = well fitted curve in the direction sought with a large enough effect; inconclusive = small, poorly fitted or top-dose-only effect, or another doubt; inactive = no such curve, though single readings can be large; an effect the other way counts as inactive or inconclusive.

Screening Cc1cc(C(=O)c2ccccc2)cc(C)c1O returned HP1b chromo inh inactive and JMJD2A Tudor inh inactive.
Screening COc1ccc(NC(=O)c2nc(-c3ccc(C)cc3)n3c2CCCCC3)c(OC)c1 returned HP1b chromo inh inactive, BAZ2B inh inactive, G9a inh inactive and JMJD2A Tudor inh inactive.
Screening COc1ccc(N=C2C(=S)N(c3ccc(OC)cc3)C(=NS(=O)(=O)c3ccccc3)N2c2ccccc2)cc1 returned HP1b chromo inh 10µM and JMJD2A Tudor inh inconclusive.
For COc1cc(Cl)c(C)cc1N1C(=O)CN(Cc2ccccc2)C1=S the results were HP1b chromo inh inactive, Sfp PPTase inh inconclusive, BAZ2B inh inactive, G9a inh 35.5µM and JMJD2A Tudor inh inactive.
`COc1ccc(-n2c(Cn3nnc4ccccc43)n[nH]c2=S)cc1` gave HP1b chromo inh inactive, Sfp PPTase inh inactive, BAZ2B inh inactive, G9a inh 8.9µM and JMJD2A Tudor inh 18µM.
CC1CCN(C(=O)CSc2nnc(Cc3cccn3C)n2CCc2ccccc2)CC1 was read as HP1b chromo inh inactive, Sfp PPTase inh inactive, BAZ2B inh inactive, G9a inh 44.7µM and JMJD2A Tudor inh inconclusive.
Screening Cc1ccc(CNC(=O)CN(C(=O)C2(C)CC(=O)N=C3C=CC=CN32)c2ccc(F)cc2)cc1 (configuration not stated) returned HP1b chromo inh inactive, Sfp PPTase inh inactive, BAZ2B inh inactive, G9a inh inconclusive and JMJD2A Tudor inh inactive.
`COc1cc(/C=C2/SC(=O)NC2=O)ccc1OC(=O)c1ccco1` gave HP1b chromo inh inactive, Sfp PPTase inh inactive, BAZ2B inh inactive, G9a inh inactive and JMJD2A Tudor inh inactive.
For CCN(CC)S(=O)(=O)c1ccc(OCCNS(C)(=O)=O)cc1 the results were HP1b chromo inh inactive, Sfp PPTase inh inactive, BAZ2B inh inactive, G9a inh inactive and JMJD2A Tudor inh 11µM.
For CCc1ccc(Cc2cnc(NC(=O)c3ccc4c(c3)CC(c3ccccc3)OC4=O)s2)cc1 (configuration not stated) the results were HP1b chromo inh inactive, BAZ2B inh inactive, G9a inh inactive and JMJD2A Tudor inh inactive.
`COc1ccc(-c2onc(C)c2C)cc1S(=O)(=O)NCc1ccco1` gave HP1b chromo inh inactive, BAZ2B inh inactive, G9a inh inactive and JMJD2A Tudor inh inactive.
`COc1ccc(CNc2nc(-c3cccc(C#N)c3)nc3ccccc23)c(OC)c1` gave Sfp PPTase inh inactive and G9a inh inactive[0.501 µM].
S=C1NCCc2ccc(Cl)cc2C1c1ccccc1Cl (configuration not stated) was read as HP1b chromo inh inactive, Sfp PPTase inh inactive, BAZ2B inh 45µM, G9a inh inconclusive and JMJD2A Tudor inh inconclusive.
`CC(C)(C)NC(=O)C(c1ccc(F)cc1)N(CCc1ccccc1)C(=O)c1ccn[nH]1` (configuration not stated) gave HP1b chromo inh inactive, Sfp PPTase inh inactive, BAZ2B inh inactive, G9a inh inactive[12.7 µM] and JMJD2A Tudor inh 28µM.
`O=C(N/N=C/c1ccccc1O)c1ccncc1` gave HP1b chromo inh inactive, Sfp PPTase inh inactive, BAZ2B inh 35.5µM, G9a inh inactive and JMJD2A Tudor inh 50.1µM.
Cc1cccc(C(=O)NCC(c2ccco2)N2CCc3ccccc32)c1 (configuration not stated) was read as HP1b chromo inh inactive, BAZ2B inh inconclusive, G9a inh inactive[2.33 µM] and JMJD2A Tudor inh inconclusive.
COc1ccc(C)cc1NC(=O)C(NS(=O)(=O)c1cccs1)c1ccccc1 (configuration not stated) was read as HP1b chromo inh inactive, BAZ2B inh inactive, G9a inh inactive and JMJD2A Tudor inh inactive.
`CN(C)S(=O)(=O)c1ccc(Cl)c(C(=O)Nc2ccccc2[N+](=O)[O-])c1` gave HP1b chromo inh inactive, Sfp PPTase inh inactive, BAZ2B inh inactive, G9a inh inactive and JMJD2A Tudor inh inactive.
`CCOC(=O)CN1NC2(CCCC(C)C2)NC1=S` (configuration not stated) gave HP1b chromo inh inactive, Sfp PPTase inh 25.1µM, BAZ2B inh inactive, G9a inh 10µM and JMJD2A Tudor inh 50.1µM.
Screening COc1ccc(OC)c(/C=N/NC(=O)c2cc[n+](Cc3ccccc3)cc2)c1 returned HP1b chromo inh inactive, Sfp PPTase inh inactive, BAZ2B inh inactive, G9a inh inactive and JMJD2A Tudor inh inactive.
CCCC(=O)Nc1nnc(SCC(=O)N2CCCCC2)s1 was read as HP1b chromo inh inconclusive, Sfp PPTase inh inactive, BAZ2B inh inactive, G9a inh 18µM and JMJD2A Tudor inh 71µM.
`CCn1cc(C(=O)NCCCOC(C)C)c(=O)c2cc(S(=O)(=O)N3CCc4ccccc4C3)ccc21` gave HP1b chromo inh inactive, G9a inh inactive and JMJD2A Tudor inh inactive.
For COc1ccc(-c2cc(-c3cc(OC)ccc3O)[nH]n2)cc1 the results were HP1b chromo inh inconclusive, Sfp PPTase inh inactive, BAZ2B inh inconclusive, G9a inh inactive and JMJD2A Tudor inh 28.2µM.
Cc1ccc(S(=O)(=O)N(CC(O)CN2CCOCC2)c2cccc([N+](=O)[O-])c2)cc1 (configuration not stated) was read as HP1b chromo inh inactive, Sfp PPTase inh inactive, BAZ2B inh inactive, G9a inh inactive and JMJD2A Tudor inh inactive.
O=C(/C=C/c1ccc(O)c(O)c1)NC(=O)c1ccccc1O was read as HP1b chromo inh inconclusive, Sfp PPTase inh inactive, BAZ2B inh 50µM, G9a inh inactive[12.7 µM] and JMJD2A Tudor inh 63µM.
`COc1ccc(NC(=O)c2cccc(N3C(=O)C4C5C=CC(C5)C4C3=O)c2)cc1Cl` (configuration not stated) gave HP1b chromo inh inactive, Sfp PPTase inh inactive, BAZ2B inh inactive, G9a inh inactive[0.0925 µM] and JMJD2A Tudor inh inactive.
Screening Cc1ccc(C)n1-c1ccc(C(=O)O)cc1 returned Sfp PPTase inh inactive, BAZ2B inh 12.6µM and G9a inh 8.91µM.
Screening Cc1csc(Nc2ccccc2)[n+]1-c1ccccc1 returned HP1b chromo inh 28.2µM, Sfp PPTase inh inactive, BAZ2B inh 44.7µM, G9a inh 10µM and JMJD2A Tudor inh 22.4µM.
Screening COc1ccc2[nH]c(C)c(CCNC(=S)Nc3ccc(C)cc3)c2c1 returned HP1b chromo inh inactive, Sfp PPTase inh inactive, G9a inh inconclusive and JMJD2A Tudor inh 50.1µM.
